Tests used:
Conditions in all cases: concentration: 1 μM, replicates: in singlicate; n = 1
MTOR = test system: MTOR
MUSK = test system: MUSK
MYLK2 = test system: MYLK2
MYLK4 = test system: MYLK4
MYLK = test system: MYLK
MYO3A = test system: MYO3A
MYO3B = test system: MYO3B
NDR1 = test system: T1, NDR1
T1 construct: gene STK38

NDR2 = test system: NDR2
NEK10 = test system: NEK10
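Also: KINOMEscan kinase panel screen.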

| Structure (SMILES) | %Inh (MTOR) [%] | %Inh (MUSK) [%] | %Inh (MYLK2) [%] | %Inh (MYLK4) [%] | %Inh (MYLK) [%] | %Inh (MYO3A) [%] | %Inh (MYO3B) [%] | %Inh (NDR1) [%] | %Inh (NDR2) [%] | %Inh (NEK10) [%] |
| --- | --- | --- | --- | --- | --- | --- | --- | --- | --- | --- |
| COc1cccc(C2=C(Nc3ccc(Cl)c(C(=O)O)c3)C(=O)NC2=O)c1 [SB-390769] | 18 | 17 | 21 | 60 | 100 | 20 | 0 | 100 | 0 | 73 |
| Cn1cc(-c2[nH]c3cc(NC(=O)[C@H](N)C4CCCCC4)cc4c3c2C=NNC4=O)cn1 | 17 | 12 | 47 | 98.7 | 24 | 5 | 0 | 93.1 | 75 | 54 |
| C[C@@H](Oc1cc(-n2cnc3cc(-c4ccnc(NCCS(C)(=O)=O)c4)ccc32)sc1C(N)=O)c1ccccc1Cl [GSK907232] | 2 | 30 | 53 | 2 | 10 | 13 | 0 | 0 | 0 | 0 |
| CN1CCN(CCCNc2nccc(-c3c(-c4ccc(F)cc4)nn4cc(C(F)(F)F)ccc34)n2)CC1 [GW621581] | 0 | 0 | 8 | 0 | 0 | 0 | 0 | 10 | 0 | 10 |
| COc1cc2c(cc1OCCN1CCNCC1)ncc1c3ccc(C#N)cc3[nH]c21 | 19 | 0 | 68 | 70 | 47 | 0 | 0 | 3 | 0 | 20 |
| Cl.c1ccc(-c2ccc3c(Nc4ccc5[nH]ccc5c4)ccnc3c2)nc1 [GW440138] | 4 | 0 | 0 | 0 | 13 | 23 | 0 | 0 | 27 | 1 |
| Cc1ccc(C)c(NC(=O)NC2CCN(c3ccnc(Nc4ccc(F)cc4)n3)C2)c1 (centres unmarked) [GSK1379720] | 15 | 5 | 0 | 0 | 2 | 5 | 0 | 0 | 0 | 9 |
| O=C(Nc1cccc(-c2nn3ccccc3c2-c2ccnc(Nc3cccc(C(F)(F)F)c3)n2)c1)c1c(F)cccc1F [GSK292658] | 0 | 10 | 0 | 0 | 0 | 0 | 0 | 0 | 0 | 0 |
| FC(F)(F)c1ccc(/C=C/c2cncnc2Nc2ccc3[nH]c(Cc4ccccc4)nc3c2)cc1 [GW709199] | 28 | 15 | 2 | 25 | 15 | 0 | 30 | 21 | 0 | 0 |
| Cn1cc(-c2ccc3c(c2)CCN3C(=O)Cc2cccc(F)c2)c2c(N)ncnc21 [GSK2603358] | 16 | 5 | 83 | 0 | 18 | 51 | 5 | 0 | 7 | 22 |
| CCCCc1nn2ncccc2c1-c1ccnc(Nc2ccc(N3CCN(C)CC3)cc2)n1 [GW684941] | 16 | 98.2 | 41 | 26 | 4 | 0 | 0 | 18 | 0 | 65 |
| Clc1ccc(-c2nn3ncccc3c2-c2ccnc(Nc3ccc4c(c3)OCCO4)n2)cc1 [GW829116] | 0 | 0 | 0 | 0 | 0 | 7 | 1 | 34 | 8 | 0 |
| CN1CCN(Cc2cccc(-c3ccc4c(Nc5ccc(Oc6ccccc6)cc5)ccnc4c3)c2)CC1 [GW578342] | 15 | 17 | 0 | 0 | 13 | 28 | 0 | 14 | 25 | 0 |
| COc1ccc(Nc2nccc(NCCNC(=O)c3cc4ccccc4s3)n2)cc1 [GSK1379896] | 0 | 8 | 0 | 6 | 18 | 5 | 0 | 9 | 0 | 0 |
| CC(=O)Nc1nc2cnc(Nc3cc(NC(=O)c4cccc(C5(C#N)CC5)c4Cl)ccc3C)nc2s1 | 4 | 12 | 0 | 0 | 0 | 0 | 0 | 0 | 0 | 1 |
| CC(C)c1nc(-c2cccc(NS(=O)(=O)c3c(F)cccc3F)c2F)c(-c2ccnc(Nc3ccc(N4CCOCC4)nc3)n2)s1 [GSK2008607] | 10 | 10 | 0 | 0 | 18 | 78 | 65 | 62 | 65 | 0 |
| O=C(Nc1cccc(-c2nn3ncccc3c2-c2ccnc(Nc3ccccc3)n2)c1)c1c(F)cccc1F [GSK198271] | 10 | 4 | 0 | 0 | 7 | 6 | 30 | 11 | 0 | 0 |
| COc1cc(Nc2nccc(N3CCC(NC(=O)Nc4cccc(C(C)=O)c4)C3)n2)cc(OC)c1OC (centres unmarked) [GSK1379753] | 0 | 18 | 7 | 1 | 17 | 6 | 0 | 8 | 0 | 20 |
| COc1ccc(Nc2nccc(N3CCC(NC(=O)Nc4cccc(OC)c4)C3)n2)cc1 (centres unmarked) [GSK1379742] | 10 | 8 | 14 | 0 | 2 | 0 | 0 | 0 | 0 | 0 |
| Cl.NC(=O)c1cccc(Nc2nccc(Nc3ccc(Oc4c(Cl)cccc4Cl)c(Cl)c3)n2)c1 [GW659009] | 0 | 5 | 0 | 0 | 0 | 0 | 0 | 17 | 0 | 0 |
| Nc1n[nH]c2cnc(-c3ccccc3)cc12 [SB-642124] | 14 | 99.9 | 6 | 69 | 3 | 8 | 0 | 20 | 0 | 47 |
| CNC(=O)c1ccccc1Nc1nc(Nc2ccc(N3CCOCC3)cc2)ncc1Cl.Cl [GSK1576028] | 8 | 74 | 74 | 99.9 | 94 | 48 | 0 | 97.9 | 91.3 | 24 |
| COc1cc(Nc2nccc(-c3c(-c4cccc(NC(=O)c5c(F)cccc5F)c4)nn4ccccc34)n2)cc(OC)c1OC [GSK323521] | 33 | 23 | 91.6 | 5 | 8 | 26 | 100 | 22 | 0 | 10 |
| CCS(=O)(=O)c1ccc(OC)c(Nc2nccc(-c3c(-c4cccc(NC(=O)c5c(F)cccc5F)c4)nn4ncccc34)n2)c1 [GSK326180] | 15 | 11 | 9 | 2 | 17 | 30 | 6 | 0 | 0 | 21 |
| c1ccc(-c2n[nH]cc2Nc2ccnc3ccccc23)nc1 [GW694077] | 11 | 7 | 0 | 99.9 | 22 | 25 | 0 | 0 | 4 | 95.7 |
| Cl.Cl.NCC(NC(=O)c1cc(-c2ccccc2)c(-c2ccnc3[nH]ccc23)s1)c1ccccc1 (centres unmarked) [GSK1321561] | 0 | 13 | 17 | 94.9 | 26 | 14 | 0 | 24 | 16 | 25 |
| CN(C)S(=O)(=O)c1cc(-c2ccc3nccc(-c4cccc(S(N)(=O)=O)c4)c3c2)cnc1N [GSK1669921] | 100 | 16 | 0 | 11 | 35 | 0 | 1 | 17 | 0 | 9 |
| COc1cccc(NC(=O)NC2CCN(c3ccnc(Nc4cc(OC)c(OC)c(OC)c4)n3)C2)c1 (centres unmarked) [GSK1379763] | 7 | 5 | 0 | 0 | 17 | 12 | 0 | 0 | 0 | 15 |
| CN(C)Cc1ccc(-c2ccc3c(Nc4ccc(Oc5ccccn5)cc4)ccnc3c2)o1 [GW567148] | 8 | 0 | 0 | 0 | 4 | 0 | 0 | 6 | 0 | 13 |

Reference: publication PMC5540273 (PLoS ONE, 2017)
